{"source": "ChEMBL document CHEMBL1857833", "about": "“Screening and optimization of specific chemical series against human African Trypanosomiasis (HAT)”", "note": "The whole screen tested about 4,400 compounds, of which about 390 (8.9%) showed an effect of 50% or more. Many of the other results were omitted from the sample, so strong results are more common in it than they were.", "data": [{"test_system": "Trypanosoma brucei", "assay": "DNDI: Inhibition of Human African Trypanosomiasis, SBRI 427, in vitro at 2 ug.mL-1", "format": "functional", "units": {"% inhibition": "%"}, "values": [{"smiles": "Cc1ccc(-c2nc(CNC(C)CC(C)C)co2)cc1", "note": "(centres undefined)", "% inhibition": 4}, {"smiles": "CN(Cc1ccco1)/C(=N\\O)c1cccnc1Oc1ccc2c(c1)CCCC2", "% inhibition": -1}, {"smiles": "COc1ccc(CN/C(=N\\O)c2ccc(C)nc2Oc2cccc3c2CCCC3)cc1", "% inhibition": 1}, {"smiles": "Cc1ccc(Oc2cc(/C(=N/O)N3CCN(c4ccc(F)cc4)CC3)ccn2)c2c1CCC2", "% inhibition": 31}, {"smiles": "Cc1ccc(C)c(N2CCN(Cc3coc(-c4ccc(O)cc4)n3)CC2)c1", "% inhibition": 9}, {"smiles": "COc1cc(-c2nc(CNCc3cccnc3)co2)cc(OC)c1OC", "% inhibition": 25}, {"smiles": "Cc1ccc(/C(=N/O)NCc2cc(F)cc(F)c2)c(OCc2cccc(F)c2)n1", "% inhibition": -12}, {"smiles": "c1coc(-c2nc(CNC3CCc4ccccc43)co2)c1", "note": "(centres undefined)", "% inhibition": 17}, {"smiles": "Cc1cccc(-c2nc(Cn3cc(-c4ccccc4)c(C)n3)co2)c1", "% inhibition": -11}, {"smiles": "COc1ccc(CN/C(=N\\O)c2cccnc2OCC(C)C)cc1", "% inhibition": -1}, {"smiles": "CCOc1ccccc1CN/C(=N\\O)c1cccnc1Oc1cc(C)cc(C(C)C)c1", "% inhibition": -4}, {"smiles": "COc1ccccc1CN/C(=N\\O)c1ccc(Oc2cc(C)cc(C)c2)nc1", "% inhibition": -8}, {"smiles": "CC(C)Oc1ccccc1Oc1ncccc1/C(=N/O)NC1CCCCC1", "% inhibition": 99}, {"smiles": "CSc1ccc(Oc2cc(/C(=N/O)NC3CCC(C)CC3)ccn2)cc1", "note": "(centres undefined)", "% inhibition": 9}, {"smiles": "Cc1ccc(Oc2nc(C)ccc2/C(=N/O)NCC(C)C)c(C)c1", "% inhibition": 20}, {"smiles": "CCCC(CCC)NCc1coc(-c2ccccc2OCC)n1", "% inhibition": 98}, {"smiles": "NCCc1cn(Cc2coc(-c3ccc(Cl)cc3Cl)n2)cn1", "% inhibition": 75}, {"smiles": "O/N=C(\\NCc1cccnc1)c1ccc(Oc2ccc3oc4ccccc4c3c2)nc1", "% inhibition": 84}, {"smiles": "Cc1ccc([C@@H](C)NCc2coc(-c3cccc4ccccc34)n2)cc1", "% inhibition": 79}, {"smiles": "COc1cccc(Oc2ccc(/C(=N/O)NCC(C)C)cn2)c1", "% inhibition": 19}, {"smiles": "CCOc1ccc(-c2nc(CNCCCN(C)c3ccccc3)co2)cc1", "% inhibition": 42}, {"smiles": "Cc1cn(Cc2coc(-c3cccc(F)c3)n2)c(-c2ccccc2)n1", "% inhibition": -9}, {"smiles": "Cc1ccc(/C(=N/O)N2CCCc3ccccc32)c(Oc2ccc3ccccc3c2)n1", "% inhibition": 15}, {"smiles": "Cc1cc(C)cc(CN/C(=N\\O)c2ccc(C)nc2Oc2cc(C)cc(C)c2)c1", "% inhibition": 41}, {"smiles": "COc1ccc(Oc2ncccc2/C(=N/O)n2ccnc2C)cc1", "% inhibition": -2}, {"smiles": "CCC(CC)CNCc1coc(-c2cccc(F)c2)n1", "% inhibition": 18}, {"smiles": "COCC(C)N/C(=N\\O)c1ccc(Oc2ccc(Cl)cc2)nc1", "note": "(centres undefined)", "% inhibition": 31}, {"smiles": "COc1ccc(Oc2cc(/C(=N/O)NCc3ccccc3C)ccn2)cc1", "% inhibition": 21}, {"smiles": "O/N=C(/c1cccnc1OCc1ccccc1)N1CCSCC1", "% inhibition": 13}, {"smiles": "Cc1ccc(/C(=N/O)N2C(C)C=CC2C)c(Oc2cccc(C(C)C)c2)n1", "note": "(centres undefined)", "% inhibition": 20}, {"smiles": "CCC(CC)N/C(=N\\O)c1ccc(C)nc1Oc1ccc(F)c(Cl)c1", "% inhibition": 100}, {"smiles": "CN(Cc1cccnc1)Cc1coc(-c2ccc(Cl)cc2Cl)n1", "% inhibition": 36}, {"smiles": "Cc1ccc(/C(=N/O)N2CCSCC2)c(OCc2cccc(F)c2)n1", "% inhibition": -17}, {"smiles": "Cc1ccc(/C(=N/O)Nc2ccc(C(C)C)cc2)c(Oc2cccc(F)c2)n1", "% inhibition": 16}, {"smiles": "COc1ccc(Oc2nc(C)ccc2/C(=N/O)NCc2cc(F)ccc2F)cc1", "% inhibition": 15}, {"smiles": "COc1ccc(CNCc2coc(-c3ccc(C(C)(C)C)cc3)n2)c(OC)c1", "% inhibition": 69}, {"smiles": "Cc1ccc(/C(=N/O)NCc2ccccc2)c(Oc2cccc(F)c2)n1", "% inhibition": 13}, {"smiles": "CCc1ccc(Oc2ccc(/C(=N/O)NC3CCCC3)cn2)cc1", "% inhibition": 78}, {"smiles": "Cc1ccccc1-c1nc(CN(C)C(C)c2ccccc2)co1", "note": "(centres undefined)", "% inhibition": 13}, {"smiles": "CCOC(=O)C1CCCCN1Cc1coc(-c2ccccc2OCC)n1", "note": "(centres undefined)", "% inhibition": 3}, {"smiles": "Fc1ccc(-c2nc(CNCCN3CCCC3)co2)cc1", "% inhibition": 1}, {"smiles": "O/N=C(\\NCC1CCCCC1)c1ccc(Oc2cccc3ccccc23)nc1", "% inhibition": 24}, {"smiles": "Fc1cccc(-c2nc(CNC3CCc4ccccc43)co2)c1", "note": "(centres undefined)", "% inhibition": 13}, {"smiles": "FC(F)(F)c1ccc(-c2nc(CN3CCN(C(c4ccccc4)c4ccccc4)CC3)co2)cc1", "% inhibition": -3}, {"smiles": "Brc1ccc(-c2nc(CNCc3ccccn3)co2)cc1", "% inhibition": -9}, {"smiles": "Cc1ccc(Oc2ncccc2/C(N)=N/O)c2c1CCC2", "% inhibition": 9}, {"smiles": "Cc1cc(C)n(/C(=N\\O)c2ccc(Oc3ccc(Cl)cc3)nc2)n1", "% inhibition": -5}, {"smiles": "Fc1cccc(-c2nc(CN3CCN(c4cccc(Cl)c4)CC3)co2)c1", "% inhibition": 17}, {"smiles": "CC(C)N/C(=N\\O)c1cccnc1Oc1ccc2ccccc2c1", "% inhibition": 21}, {"smiles": "O/N=C(\\NCC1CCCCC1)c1ccc(Oc2ccc(Cl)cc2)nc1", "% inhibition": 93}, {"smiles": "Cc1ccc(Oc2ncccc2/C(=N/O)N2CCCC2)c2c1CCC2", "% inhibition": -1}, {"smiles": "CC1CC(N/C(=N\\O)c2ccnc(Oc3cc(Cl)ccc3Cl)c2)CC(C)(C)C1", "note": "(centres undefined)", "% inhibition": 9}, {"smiles": "COc1ccc(CN/C(=N\\O)c2ccc(C)nc2Oc2ccc(C)cc2OC)cc1", "% inhibition": 24}, {"smiles": "Cc1ccc(CNCc2coc(-c3ccccc3Br)n2)o1", "% inhibition": 3}, {"smiles": "CCN1CCN(Cc2coc(-c3ccc(Cl)cc3Cl)n2)CC1", "% inhibition": 22}, {"smiles": "COc1cccc(-c2nc(CN(CCN(C)C)Cc3ccccc3)co2)c1", "% inhibition": 23}, {"smiles": "COCC(C)N/C(=N\\O)c1cccnc1Oc1ccc(C)c2c1CCC2", "note": "(centres undefined)", "% inhibition": 12}, {"smiles": "C=CCc1ccc(Oc2nc(C)ccc2/C(=N/O)NCC2CC2)c(OC)c1", "% inhibition": 44}, {"smiles": "COc1ccc(Oc2ncccc2/C(=N/O)NC2CCC2)cc1", "% inhibition": 98}, {"smiles": "CCCCN(CC)Cc1coc(-c2ccccc2Cl)n1", "% inhibition": 19}, {"smiles": "CSc1ccccc1Oc1ncccc1/C(=N/O)N1CCOCC1", "% inhibition": 8}, {"smiles": "CSc1ccccc1Oc1ncccc1/C(=N/O)N1CCN(c2ccccc2)CC1", "% inhibition": 22}, {"smiles": "CCC(CC)NCc1coc(-c2ccc(OC)cc2)n1", "% inhibition": -11}, {"smiles": "COc1ccc(CCN(C)Cc2coc(-c3ccc(Br)cc3)n2)cc1OC", "% inhibition": 65}, {"smiles": "CCC(C)(C)N/C(=N\\O)c1ccnc(Oc2cccc3ccc(C)nc23)c1", "% inhibition": 51}, {"smiles": "CCC(CC)N/C(=N\\O)c1ccc(C)nc1Oc1ccc(C)cc1", "% inhibition": 70}, {"smiles": "Cc1ccc(/C(=N/O)N2CC=CC2)c(Oc2cccc3ccc(C)nc23)n1", "% inhibition": 28}, {"smiles": "CC(C)c1ccc(Oc2ncccc2/C(N)=N/O)cc1", "% inhibition": 16}, {"smiles": "Clc1ccc(-c2nc(CN3CCN(Cc4ccccc4)CC3)co2)c(Cl)c1", "% inhibition": 12}, {"smiles": "CCOc1cccc(-c2nc(CN3CCCCC3)co2)c1", "% inhibition": -5}, {"smiles": "CCN(/C(=N\\O)c1ccnc(Oc2ccc(F)c(F)c2)c1)C(C)C", "% inhibition": 43}, {"smiles": "CSc1ccc(Oc2nc(C)ccc2/C(=N/O)NC2CCc3ccccc32)cc1C", "note": "(centres undefined)", "% inhibition": 21}, {"smiles": "Cc1cc(C)cc(CN/C(=N\\O)c2cccnc2OCC(C)C)c1", "% inhibition": 92}, {"smiles": "c1ccc(-c2nc(CN3CCN(C4CCCCC4)CC3)co2)cc1", "% inhibition": -4}, {"smiles": "Cc1cccc(-c2nc(Cn3cc(C=O)nc3C)co2)c1", "% inhibition": 1}, {"smiles": "Clc1ccc(-c2nc(CNC3CCN(Cc4ccccc4)C3)co2)c(Cl)c1", "note": "(centres undefined)", "% inhibition": 18}, {"smiles": "Cc1ccc(/C(=N/O)N2CCCc3ccccc32)c(Oc2ccc(F)c(F)c2)n1", "% inhibition": 21}, {"smiles": "CCOc1ccccc1CN/C(=N\\O)c1cccnc1Oc1cc(Cl)ccc1Cl", "% inhibition": 100}, {"smiles": "Fc1cccc(-c2nc(CNCc3ccc(OC(F)(F)F)cc3)co2)c1", "% inhibition": 7}, {"smiles": "CN(Cc1ccco1)/C(=N\\O)c1ccc(Oc2c(F)c(F)cc(F)c2F)nc1", "% inhibition": -10}, {"smiles": "O/N=C(\\NC1CCCC1)c1ccc(Oc2cc(Cl)ccc2Cl)nc1", "% inhibition": 99}, {"smiles": "CC(C)COc1ncccc1/C(=N/O)NCC1CCCO1", "note": "(centres undefined)", "% inhibition": 6}, {"smiles": "COc1ccc(-c2nc(CNC[C@@H]3CC[C@H]4C[C@@H]3C4(C)C)co2)cc1", "% inhibition": 97}, {"smiles": "O/N=C(\\Nc1ccccc1)c1ccc(Oc2ccc3ccccc3c2)nc1", "% inhibition": -7}, {"smiles": "CCOc1ccccc1-c1nc(Cn2cc(C)nc2C)co1", "% inhibition": 7}, {"smiles": "Clc1ccc(-c2nc(CNC3CCN(Cc4ccccc4)CC3)co2)c(Cl)c1", "% inhibition": 74}, {"smiles": "CC1CC(N/C(=N\\O)c2ccc(Oc3ccc4ccccc4c3)nc2)CC(C)(C)C1", "note": "(centres undefined)", "% inhibition": 4}, {"smiles": "Cc1ccc(/C(=N/O)NCc2ccccc2)c(Oc2ccc(F)c(F)c2)n1", "% inhibition": 23}, {"smiles": "CC1CCC(N/C(=N\\O)c2ccc(Oc3c(F)c(F)cc(F)c3F)nc2)CC1", "note": "(centres undefined)", "% inhibition": 17}, {"smiles": "CCN(Cc1ccncc1)Cc1coc(-c2cccc3ccccc23)n1", "% inhibition": 27}, {"smiles": "CCOc1ccccc1-c1nc(Cn2ccnc2CC)co1", "% inhibition": -1}, {"smiles": "Cc1ccc(Oc2nc(C)ccc2/C(=N/O)NC2CCCC2)cc1", "% inhibition": 97}, {"smiles": "Cc1ccc(Oc2ccc(/C(=N/O)NC3CCCC3)cn2)c(C)c1", "% inhibition": 91}, {"smiles": "Cc1ccc(Oc2nc(C)ccc2/C(=N/O)NCC(C)(C)C)c(C)c1", "% inhibition": 11}, {"smiles": "COCCN(CCOC)Cc1coc(-c2cccc(C)c2)n1", "% inhibition": 13}, {"smiles": "Cc1ccc(/C(=N/O)NC2CCCCC2)c(Oc2ccc3ccccc3c2)n1", "% inhibition": 97}, {"smiles": "CSCCN/C(=N\\O)c1ccc(C)nc1Oc1ccc2ccccc2c1", "% inhibition": 7}, {"smiles": "O/N=C(\\NCc1ccncc1)c1cccnc1Oc1ccc2oc3ccccc3c2c1", "% inhibition": 10}, {"smiles": "O/N=C(\\NC1CCCC1)c1ccc(Oc2c(F)c(F)cc(F)c2F)nc1", "% inhibition": 99}, {"smiles": "COc1ccc(CN/C(=N\\O)c2ccc(Oc3cccc(F)c3)nc2)cc1", "% inhibition": -3}, {"smiles": "COc1ccc(-c2nc(CNCCCn3ccnc3)co2)cc1", "% inhibition": 6}, {"smiles": "C[C@H]1C(NCc2coc(-c3cccs3)n2)C[C@@H]2C[C@H]1C2(C)C", "note": "(some centres undefined)", "% inhibition": 87}, {"smiles": "COc1ccccc1CNCc1coc(-c2ccc(Br)cc2)n1", "% inhibition": 3}, {"smiles": "CC(C)(C)CN/C(=N\\O)c1ccc(Oc2ccc3oc4ccccc4c3c2)nc1", "% inhibition": 8}, {"smiles": "O/N=C(/c1ccc(Oc2cc(Cl)ccc2Cl)nc1)N1CCC2CCCCC2C1", "note": "(centres undefined)", "% inhibition": -2}, {"smiles": "c1csc(-c2nc(CN3CCCCCCC3)co2)c1", "% inhibition": 3}, {"smiles": "O/N=C(\\NCc1ccccc1)c1cccnc1OCc1ccccc1F", "% inhibition": 37}, {"smiles": "CCOc1ccc(-c2nc(CNc3ccnn3CC)co2)cc1", "% inhibition": -10}, {"smiles": "Cc1ccc(/C(=N/O)NC2CC(C)CC(C)(C)C2)c(OCc2ccccn2)n1", "note": "(centres undefined)", "% inhibition": 56}, {"smiles": "Cc1ccc(/C(=N/O)N2CCC(N(C)C)C2)c(Oc2cccc(F)c2)n1", "note": "(centres undefined)", "% inhibition": 6}, {"smiles": "O/N=C(\\NCc1c(F)cccc1F)c1ccc(Oc2ccc(Cl)cc2)nc1", "% inhibition": 6}, {"smiles": "CCCN/C(=N\\O)c1ccc(C)nc1Oc1cccc(C(C)C)c1", "% inhibition": 4}, {"smiles": "CC(C)COc1ncccc1/C(=N/O)NC1CC(C)CC(C)(C)C1", "note": "(centres undefined)", "% inhibition": -8}, {"smiles": "COc1ccccc1CN/C(=N\\O)c1ccc(C)nc1Oc1ccc(Cl)cc1", "% inhibition": 3}, {"smiles": "COc1ccc(Oc2cc(/C(=N/O)N3C(C)CCCC3C)ccn2)cc1", "note": "(centres undefined)", "% inhibition": 10}, {"smiles": "COc1ccc(N(C)Cc2coc(-c3ccc(F)cc3)n2)cc1", "% inhibition": -2}, {"smiles": "CSc1ccc(Oc2ncccc2/C(N)=N/O)cc1C", "% inhibition": 17}, {"smiles": "O/N=C(/c1cccnc1Oc1ccc2ccccc2c1)N1CCC2CCCCC2C1", "note": "(centres undefined)", "% inhibition": 100}, {"smiles": "CC1CCC(N/C(=N\\O)c2ccc(Oc3cccc4ccccc34)nc2)CC1", "note": "(centres undefined)", "% inhibition": 19}]}]}
